PubChem BioAssay (NCATS)
Records with an inconclusive call do not appear. Values without a mark were called inactive. Calls come from the whole dose curve. Residues, ends and D or L forms follow the SMILES beside them. *: point of attachment. Octanoyl = CCCCCCCC(=O)*

Assay: qHTS for inhibitors of Rabies Virus screened against the NCATS CANVASS Library (AID 1347402); note: 0% is about no effect
Conditions: Rabies virus infection cell assay; series mostly up to 45.9 µM; activity change, negative = inhibition: at the top concentration
For CN1CCc2cc3c(c4c2[C@H]1[C@@H](O)c1ccccc1-4)OCO3, the “activity change, negative = inhibition” value was -21.3%.
In the case of CCCCCCCC(=O)N[C@@H](CC(C)C)C(=O)N[C@H](C=O)CCC(=O)O (Octanoyl-Leu-Glu-aldehyde), the “activity change, negative = inhibition” value is reported as -4.61%.
In the case of CC[C@H](O)CCCCC[C@@H]1NC(=O)[C@H]2CCCCN2C(=O)[C@H]([C@H](C)CC)NC(=O)[C@H](Cc2cn(OC)c3ccccc23)NC1=O, the “activity change, negative = inhibition” value is reported as -34.2%.
For C/C(=C\[C@H](C)C(=O)CCCC1CC(=O)NC(=O)C1)C(O)[C@@H](C)[C@H](O)C/C=C/CC/C=C/C(=O)O (stereo not given in full), the “activity change, negative = inhibition” value was 21.1%.
In the case of CS/C=C/C(N)=O, the “activity change, negative = inhibition” value is reported as -10.9%.
